Screen size: about 53,000 sequences; about 3,700 (7%) were called active.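 The calls were made as follows: active = gene knockdowns whose robust z-score for IL-1 alpha signal is at least 2 or at most -2, so actives lie on both sides; inactive = the rest.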 Many of the other results were omitted from the sample, so actives are more common in it than they were.
test: Components of the Cytosolic LPS Sensing Pathway: Gene Identification via Genome-wide siRNA Screen; settings: RAW264.7 macrophages, IL-1a HTRF, actives lie on both sides, screened at 100 nM (by protocol), cells primed 5 h with Pam3CSK4 first;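 also: robust z of the log signal after scaling to non-targeting control siRNA wells of the plate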
Method in brief: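 Three distinct siRNAs per gene were tested singly at 100 nM in RAW264.7 macrophages. Following Pam3CSK4 priming and 24 hour LipidA transfection, IL-1a secretion was read by HTRF.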

Sequence	z-score
GGAUGAGUCUUUCUAGUUATT against Nipa1	-0.337 (inactive)
CCUGAUUGGGAUCUCAAGATT against Ccdc12	-0.673 (inactive)
GCUAGAUGUAGAUAGAUAATT against Plekhm3	-0.569 (inactive)
GGCCUUUGGGACAUGUGUGTT against Olfr552	-2.05 (active)
GGAUGGCAGCUUUGACCUUTT against Cdc42ep2	0.566 (inactive)
GGACAAAUUUGCAUAGAUUTT against Rab10os	2.93 (active)
GGUGGACCUGAAACGUAGCTT against Inhbb	0.878 (inactive)
GCGAGACUAUCAAAUCUAUTT against Gabra4	0.948 (inactive)
CCUCUCUUUAACAGGUCACTT against 1700034H15Rik	1.35 (inactive)
GGUAUGCAACCUUGCCUUUTT against Coa3	0.945 (inactive)
CGCAUAUAUGUGUGUCGCCTT against Tmem125	0.256 (inactive)
CGCCCUUGGAGGUUAAUCATT against Nsg2	0.26 (inactive)
GGCUAAAGCGAAAAAAAAGTT against Msl3	-0.114 (inactive)
CCUAAUCUAGAGCAACACATT against Ankrd34c	-1.67 (inactive)
GGUUUUACUGUAGACCUUUTT against Hnrnpa1	0.542 (inactive)
GGGCAUUUCUUCAGCUAAUTT against Tfec	-1.04 (inactive)
GCUAUUGCUCGCAUCAAUGTT against Prps1l1	0.989 (inactive)
GGGACAAGUUGGAUUCUUGTT against Polr1e	-0.96 (inactive)
CCACCAUUCGGCUCUUUUGTT against Nupl2	-0.822 (inactive)
GGAAGUUGGUUAUACUCGUTT against Lins1	0.822 (inactive)
GGAAUGUUUGGUGCUAUGATT against Flvcr2	3.4 (active)
GGAUGGAGGAAGACUCGAUTT against Etv6	2.14 (active)

Sequence	z-score
CCGCUCACUUCUUGAAUAUTT against Rnf125	0.388 (inactive)
GGCUUCAAAACAUUUUCAGTT against Kansl1l	2.81 (active)
GCAUGGAACAAGGUUGCUCTT against Pa2g4	1.84 (inactive)
CCCUAAGCUCUGUUCCCAGTT against Olfr371	-0.561 (inactive)
CCCAUGGUCACUUAUAUAUTT against Jarid2	0.109 (inactive)
GGACUUUGAUCAGCUGUCUTT against Tmem17	-2.12 (active)
GGCAGAUGAUCCCGGGAUUTT against Clvs1	0.545 (inactive)
GGACGAGUCACACUUUGGATT against Cdyl2	-0.328 (inactive)
GGAUAACCGUAUUAAUUUCTT against Gm2a	0.709 (inactive)
CCGCUGCAUAGCAUGUACATT against Dusp23	0.901 (inactive)
GGGUUAUCCGUAUGUUUUCTT against Olfr557	0.964 (inactive)
GAUGCCCAAUGUGCAAAUGTT against Defa-rs12	1.06 (inactive)
CGUGGGACCUGGUAUGUAATT against Slc22a12	2.79 (active)
GGAGAUGAGCUGUAUGUGATT against Nudt19	0.862 (inactive)
CGAGUUUGUAAUGAUGCUATT against Cabp4	2.51 (active)
GGGCCAAGUUCCGAAAGAATT against Dmbx1	-0.443 (inactive)
GGAAGAGUGACCUUAAGUCTT against Arhgap30	2.29 (active)
GGUUGUGAACAGUCCACCCTT against Ski	0.461 (inactive)
GCGAUAUGCCCUAACUGGATT against Mmp24	0.967 (inactive)
GGCCCAACAUAUAUCAAAUTT against Adck2	1.38 (inactive)
GGAAAGAACAACAAAGGAGTT against Snx9	0.84 (inactive)
CGUCUGUCAGAAACUACACTT against Atrnl1	0.864 (inactive)

Sequence	z-score
GGAAAUAUUGUCAUCAUGGTT against Olfr1302	-0.483 (inactive)
GCUCCGAAGAGCUAAUACUTT against Tmem25	0.944 (inactive)
GAAUCAGCUGUUCUCUCACTT against Tm2d3	2.25 (active)
GGCCAUGAAUAUGGAGUCCTT against Cptp	0.623 (inactive)
CCAUAAGGUAACCUGUACATT against Serpinb1c	-0.244 (inactive)
GAGUACCAGCUGUUGUUCATT against Olfr392	4.22 (active)
GGACUGCCUUAAUUAAAGUTT against Coa6	1.7 (inactive)
CCUGUCUGUUUGAGGACGUTT against Adora2a	-0.701 (inactive)
CCCGUGCCUUCCUUAAAGCTT against Ggt6	0.327 (inactive)
GGACUUGAUCCCAAAGCUGTT against Mrpl17	-1.21 (inactive)
CCACGACGUACAUCCAUAATT against Tmem181a	-1.02 (inactive)
CGAGUGUUUGGACAACAAUTT against Ldlr	0.391 (inactive)
GCAUUAAGCAAUGGCAUCATT against Cbfa2t2	0.21 (inactive)
GUGUCAUUUCCCGGGACAUTT against Atp5g1	1.64 (inactive)
GGCAACUUGAUUGUAAACUTT against Zic2	0.795 (inactive)
CGCUGAAGUCUUUUCACAATT against Baiap2	0.286 (inactive)
GGUCACUUCCUUAAUUUUATT against Disc1	-1.62 (inactive)
GGAGAAGCUAAGAAACGAGTT against Acyp2	-0.696 (inactive)
GGAAGGGUUUGUUUGUUUATT against Nkiras1	1.55 (inactive)
GCUAAAGUGAGCAGCGGGATT against Gipc3	0.218 (inactive)
CGGUGUUUGAAAUCGUGCATT against Dgcr6	0.533 (inactive)
GGCAACUGUUGUAAAUCAATT against Veph1	-1.01 (inactive)

Sequence	z-score
GGCUUGUGAAUGGAAAUAATT against Hsp90aa1	-0.416 (inactive)
GGCUUACGAUGAAAAUAAATT against Lca5	-1.94 (inactive)
GGCUGAGUUAUUUGUGACATT against Syt13	-1.41 (inactive)
GGAUUUAUGGCAAGUUUCUTT against Ppp2r5e	0.00387 (inactive)
GGUCUUCUGUCCAUUAGUGTT against Pigc	0.14 (inactive)
GGAAAGAUUCCGAACAAUUTT against Rab8b	2.12 (active)
GCGACUUAGAAAAGAACAGTT against Ccdc58	1.91 (inactive)
GGUUCUCCAAACUCUGCCATT against Arhgap1	2.29 (active)
CCCAGAUUACCGUAAGCGATT against Jup	0.264 (inactive)
GGGAAGAUGUGGAUGUCAUTT against Oprk1	-1.05 (inactive)
CCGCUUUCUUGCCAUUCACTT against Olfr576	-0.266 (inactive)
GCACUAAAGGGCUUUUCAUTT against Serping1	0.912 (inactive)
GGUUAUUCUGGUACAGGUUTT against Fndc3a	0.191 (inactive)
CGUACUUCAGCGAUUUAAATT against Exoc2	0.555 (inactive)
GGCAUUGGCAUUUUUAUAGTT against 9530056K15Rik	-0.879 (inactive)
GGUAGACACCUUGUUCUUATT against Nap1l3	1.03 (inactive)
GGCAUGAAUAUGCAUUUAGTT against Arrdc3	-3.65 (active)
GCCAACCAGGAUUUUACAATT against Fga	0.463 (inactive)
GGAUUUGUUCAAAUAACAGTT against Lsm14a	-0.664 (inactive)
GGCAACAUGGUGAUCAUCGTT against Olfr323	-0.461 (inactive)
CCGUUGGAGUCCAACCUAUTT against Ube2a	2.2 (active)
GGAAAAACUGAGAAAACUUTT against Lyrm1	-2.41 (active)

Sequence	z-score
GGUGUGUUUGCUAUUUCCATT against Olfr259	0.4 (inactive)
GGAACUACAACAGAAACGATT against Cep131	-1.42 (inactive)
GGUGACUCUGAUUCUCAUATT against Slc22a13	-0.176 (inactive)
GGUUCUCGUGUGGCACACUTT against B3gat2	0.126 (inactive)
GCCUUACUUCGGAGUGCUATT against Olfr606	-4.78 (active)
GGAAGUACAAACUACUAGUTT against Mcmbp	-0.393 (inactive)
GGAUUUUCAAUUCAUACCCTT against Psmb1	-0.189 (inactive)
GGAGCUCGCCAAAAGGAAGTT against Cep19	1.97 (inactive)
GGUCUUCAUCUGUCCAACUTT against Tmlhe	-2.09 (active)
CCUUACACUAAGAAAAAGGTT against Rad50	-0.0689 (inactive)
GGAAAAAGAGGAUGAGUGCTT against Gm4861	2.01 (active)
CCCAGAUGGAUUUUUGCAUTT against Gm10413	0.102 (inactive)
GGAAAGCACUUUUAUUCCUTT against Sgip1	-0.901 (inactive)
CCAGUUCUUAACAUUGUGUTT against Syap1	-1.13 (inactive)
GGAAAAAAAGGUAGCUGGATT against Tspyl4	2.82 (active)
GCUCUUGGUCCGUCUUCAGTT against 6030452D12Rik	-1.76 (inactive)
CAAACUGGGUCCCAAUGAATT against Ndufa4	2.7 (active)
CCUCAAAUUAUUGUUGGCATT against Ppip5k1	-2.07 (active)
GGCAUUGGUUCCUACAAGATT against Gm773	-0.118 (inactive)
GGAAGUUGUAGGAGAAAACTT against Rnf214	-0.624 (inactive)
